Data on five compounds can be found in PubChem BioAssay.

Each structure is given as a SMILES string. The source made the active and inactive calls. Unless noted, the rule behind the calls is not given here.

In experiment [1] the test system is Wnt5a (protein binding on small-molecule microarray). Briefly: small molecules binding Wnt5a protein – biophysical, small-molecule microarray, 635/667 nm fluorescence, primary screen (AID 1142).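 Note: fluorescence read at 667 nm with signal to noise per printed feature.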 As to conditions: 635 nm fluorescence, higher = more signal.
The nature of experiment [2]: ATP-based viability of Huh7 replicon cells – cell-based, CellTiter-Glo luminescence, basal, 48 h, cytotoxicity control for HCV replication inhibitor project, primary screen (AID 1143).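 Note: Huh7 hepatoma cells carrying a hepatitis C replication reporter with no stimulus; test concentration not given here.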 The following applies: higher = more signal, called active from +8 up or from −8 down. In general terms: Replicon systems follow genome replication, usually without infectious particles.

Experiment [3] can be described thus: Pseudomonas biofilm growth suppression – PAO1 strain, BacTiter-Glo luminescence, LB-PBS, primary screen (AID 1144). The following applies: P. aeruginosa PAO1 biofilm, 12 h, higher = more signal.
Experiment [4] in a line: basal CRE-LacZ reporter activity in PC12 – cell-based, unstimulated, primary screen (AID 1145). The following applies: no forskolin, luminescence, 4.5 h, higher = more signal, called active from +8 up or from −8 down.
Experiment [5] can be described thus: forskolin-driven CRE-LacZ activity in PC12 – cell-based, CRE-LacZ reporter, forskolin-stimulated, primary screen (AID 1146).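 Note: PC12 cells with 6xCRE LacZ reporter stimulated by forskolin 10 µM; beta-galactosidase reporter signal reflecting CREB driven transcription.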 As to conditions: luminescence, 4.5 h, higher = more signal, called active from +8 up or from −8 down.
In experiment [6] the target is Streptavidin (Streptomyces avidinii) (UniProt P22629). The experiment can be described thus: compounds binding control protein streptavidin – biophysical, small-molecule microarray, 635/667 nm fluorescence, artefact control for SMM compound annotation, primary screen (AID 1147).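 Note: signal reflects streptavidin binding to arrayed compounds as a control protein.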 The following applies: higher = more signal.
A short description of experiment [7]: probe aInhba binding on compound microarray – biochemical, small-molecule microarray, 635/667 nm fluorescence, primary screen (AID 1148).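 Note: score merges 667nm spot fluorescence with signal-to-noise for antibody binding to printed compounds.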 As to conditions: higher = more signal.
In experiment [8] the target is Torsin-1A (Homo sapiens) (UniProt O14656). Briefly: TOR1A wild-type binding on microarray – cell lysate, small-molecule microarray, lysate, 635/667 nm, primary screen (AID 1149). The following applies: COS7 hTOR1A-WT lysate, 635 nm fluorescence, higher = more signal.
The target is the same in experiment [9]. The experiment can be described thus: torsin A mutant lysate binding on microarrays – cell lysate, small-molecule microarray, COS7 lysate, 635/667 nm fluorescence, primary screen (AID 1150).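 Note: score pools 667 nm emission and signal to noise measuring lysate protein binding.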 As to conditions: COS7 hTOR1A mutant lysate, 635 nm fluorescence, higher = more signal.
The subject of experiment [10] is Sonic hedgehog protein (Shh). Briefly: Sonic hedgehog microarray binding compounds – biochemical, small-molecule microarray, 635/667 nm fluorescence, primary screen (AID 1151).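 Note: Shh protein binding to compounds spotted on small-molecule microarray slides; score combines spot fluorescence intensity with signal-to-noise across triplicate slides.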 As to conditions: 635 nm fluorescence, higher = more signal.
The nature of experiment [11]: optical density shifts of acrAB sulA E. coli – strain DRC41, OD650, 48 h, E. coli filamentation inducer project, primary screen (AID 1152).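 Note: E. coli MC1000 strain DRC41 lacking acrAB efflux pump and sulA.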 The following applies: higher = more signal, called active from +8 up or from −8 down.
Experiment [12] can be described thus: probe aLefty1 binding on compound microarray – biochemical, small-molecule microarray, 635/667 nm fluorescence, primary screen (AID 1153).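 Note: score merges spot fluorescence with signal-to-noise ratio from the scanned slide images.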 The following applies: higher = more signal.
Experiment [13] is described as follows: plasmodial surface anion channel blockers, osmotic lysis – cell-based, P. falciparum Indochina, OD700, 1 h, primary screen (AID 1154). The following applies: P. falciparum Indochina infected RBC osmotic lysis, higher = more signal, called active from +8 up or from −8 down.
Experiment [14] can be described thus: plasmodial surface anion channel blockers, osmotic lysis – cell-based, P. falciparum Indochina, OD700, 2 h, primary screen (AID 1155).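 Note: lysis reports solute entry through the parasite surface anion channel PSAC.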 The following applies: P. falciparum Indochina infected erythrocytes, higher = more signal, called active from +8 up or from −8 down.
A short description of experiment [15]: changes in parasitized red cell lysis, either direction – P. falciparum Indochina, OD700, 3 h, PSAC antagonist project, primary screen (AID 1156). As to conditions: P. falciparum-infected erythrocytes, osmotic lysis, higher = more signal, called active from +8 up or from −8 down.
Experiment [16] in a line: plasmodial surface anion channel blockers, osmotic lysis – cell-based, P. falciparum Indochina, OD700, 18 h, primary screen (AID 1157). As to conditions: P. falciparum Indochina infected erythrocytes, osmotic lysis OD700, 18 h; higher = more signal, called active from +8 up or from −8 down.
A short description of experiment [17]: S6 kinase pathway phospho-S6 level changes – cell-based, A549, cytoblot, luminescence, serum-stimulated, primary screen (AID 1158).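 Note: serum-stimulated A549 lung adenocarcinoma cells; signal is phosphorylated S6 detected by cytoblot immunostaining with HRP secondary.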 As to conditions: 5 h, higher = more signal.
Experiment [18] has as its target NADPH oxidase 2 (Homo sapiens) (UniProt P04839). Briefly: compounds shifting NOX2 Amplex Red fluorescence – cell-based, HEK293-NOX2, PMA-stimulated, NOX inhibitor project, primary screen (AID 1159). Note: test concentration not given here. The following applies: 45 min, higher = more signal, called active from +8 up or from −8 down.
In experiment [19] the target is NADPH oxidase 4 (Homo sapiens) (UniProt Q9NPH5). Briefly: compounds shifting NOX4 Amplex Red fluorescence – cell-based, HEK293-NOX4, tetracycline-induced, NOX inhibitor project, primary screen (AID 1160). The following applies: HEK293-NOX4, Amplex Red H2O2 fluorescence, 45 min; higher = more signal, called active from +8 up or from −8 down.
Experiment [20] addresses NADPH oxidase 5 (Homo sapiens) (UniProt Q96PH1). The experiment can be described thus: compounds shifting NOX5 Amplex Red fluorescence – cell-based, HEK293-NOX5, NOX inhibitor project, primary screen (AID 1161). The following applies: HEK293-NOX5, ionomycin, 45 min, higher = more signal.

Chain of NADPH oxidase 5 (Homo sapiens) (Q96PH1 whole entry, looked up): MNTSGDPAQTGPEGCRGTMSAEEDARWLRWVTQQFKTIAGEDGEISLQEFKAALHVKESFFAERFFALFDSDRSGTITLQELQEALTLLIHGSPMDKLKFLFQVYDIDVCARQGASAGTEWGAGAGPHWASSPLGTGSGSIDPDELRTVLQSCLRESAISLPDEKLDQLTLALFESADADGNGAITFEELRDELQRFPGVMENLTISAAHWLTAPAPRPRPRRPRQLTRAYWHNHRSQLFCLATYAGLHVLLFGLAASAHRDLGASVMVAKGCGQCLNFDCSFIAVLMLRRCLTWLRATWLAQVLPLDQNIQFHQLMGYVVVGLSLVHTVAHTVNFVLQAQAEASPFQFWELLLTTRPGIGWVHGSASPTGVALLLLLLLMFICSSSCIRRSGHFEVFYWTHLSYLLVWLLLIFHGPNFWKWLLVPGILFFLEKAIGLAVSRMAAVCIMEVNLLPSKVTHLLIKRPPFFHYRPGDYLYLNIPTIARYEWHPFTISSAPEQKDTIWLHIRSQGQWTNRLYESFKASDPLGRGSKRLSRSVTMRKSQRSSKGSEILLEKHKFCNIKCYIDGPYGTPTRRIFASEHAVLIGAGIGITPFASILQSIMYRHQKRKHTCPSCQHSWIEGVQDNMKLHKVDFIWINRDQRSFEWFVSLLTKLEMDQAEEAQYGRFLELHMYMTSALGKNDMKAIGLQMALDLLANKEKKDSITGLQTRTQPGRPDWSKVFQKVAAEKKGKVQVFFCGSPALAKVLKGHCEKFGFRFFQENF
Chain of Torsin-1A (Homo sapiens) (O14656 whole entry, looked up): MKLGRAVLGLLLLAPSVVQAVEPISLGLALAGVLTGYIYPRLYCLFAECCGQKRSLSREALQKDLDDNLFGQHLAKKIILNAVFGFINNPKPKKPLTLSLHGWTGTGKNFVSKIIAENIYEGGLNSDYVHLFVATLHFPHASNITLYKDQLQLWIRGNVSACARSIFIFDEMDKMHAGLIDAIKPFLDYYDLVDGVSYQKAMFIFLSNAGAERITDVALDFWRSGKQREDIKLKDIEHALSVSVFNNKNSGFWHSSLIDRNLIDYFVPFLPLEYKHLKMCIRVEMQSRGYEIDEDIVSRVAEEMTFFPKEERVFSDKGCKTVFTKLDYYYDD
Chain of NADPH oxidase 4 (Homo sapiens) (Q9NPH5 whole entry, looked up): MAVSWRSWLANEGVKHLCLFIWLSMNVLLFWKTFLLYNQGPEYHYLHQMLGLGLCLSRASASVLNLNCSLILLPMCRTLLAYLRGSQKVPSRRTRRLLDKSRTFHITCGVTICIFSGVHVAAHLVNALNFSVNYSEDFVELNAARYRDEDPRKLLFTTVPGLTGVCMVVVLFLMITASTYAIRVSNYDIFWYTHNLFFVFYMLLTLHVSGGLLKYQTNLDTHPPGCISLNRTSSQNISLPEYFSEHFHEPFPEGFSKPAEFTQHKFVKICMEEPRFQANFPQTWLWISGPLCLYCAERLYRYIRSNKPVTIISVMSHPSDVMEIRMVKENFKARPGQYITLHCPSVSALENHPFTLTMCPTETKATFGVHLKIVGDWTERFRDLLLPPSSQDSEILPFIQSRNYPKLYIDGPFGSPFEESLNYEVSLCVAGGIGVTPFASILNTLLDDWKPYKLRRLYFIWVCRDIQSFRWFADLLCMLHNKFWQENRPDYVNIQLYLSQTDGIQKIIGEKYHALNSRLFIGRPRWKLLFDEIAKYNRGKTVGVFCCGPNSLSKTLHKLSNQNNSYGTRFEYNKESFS
Chain of NADPH oxidase 2 (Homo sapiens) (P04839 whole entry, looked up): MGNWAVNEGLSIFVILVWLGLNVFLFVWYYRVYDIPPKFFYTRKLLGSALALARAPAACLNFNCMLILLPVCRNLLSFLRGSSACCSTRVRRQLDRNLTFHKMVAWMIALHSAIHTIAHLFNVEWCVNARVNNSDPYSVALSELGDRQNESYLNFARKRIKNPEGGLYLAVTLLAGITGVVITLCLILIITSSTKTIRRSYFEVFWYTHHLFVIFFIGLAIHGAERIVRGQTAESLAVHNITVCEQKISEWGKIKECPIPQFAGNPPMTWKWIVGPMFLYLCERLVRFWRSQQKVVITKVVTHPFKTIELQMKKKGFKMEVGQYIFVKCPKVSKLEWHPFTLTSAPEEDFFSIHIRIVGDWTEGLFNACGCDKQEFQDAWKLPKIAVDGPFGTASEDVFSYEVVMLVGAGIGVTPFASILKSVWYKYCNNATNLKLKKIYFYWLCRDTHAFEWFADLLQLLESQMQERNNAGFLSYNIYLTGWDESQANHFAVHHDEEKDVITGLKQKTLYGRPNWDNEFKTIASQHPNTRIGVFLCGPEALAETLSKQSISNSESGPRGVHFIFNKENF
Chain of Streptavidin (Streptomyces avidinii) (P22629 whole entry, looked up): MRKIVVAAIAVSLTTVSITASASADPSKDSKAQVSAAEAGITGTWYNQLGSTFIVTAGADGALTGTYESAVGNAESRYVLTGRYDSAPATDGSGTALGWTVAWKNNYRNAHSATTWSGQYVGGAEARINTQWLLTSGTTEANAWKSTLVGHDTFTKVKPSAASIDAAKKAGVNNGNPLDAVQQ

Take `CC(=O)OC[C@H]1O[C@H](C#CCCCc2ccccc2)C=C[C@@H]1OC(C)=O`: the composite z-score is 0.18 in experiment [1]; -0.111 in experiment [6]; 0.322 in experiment [7]; -0.0078 with Torsin-1A (Homo sapiens) [8]; 0.0804 with Torsin-1A (Homo sapiens) [9]; 1.19 in experiment [10]. Moreover, the composite z-score in [12] was -0.0536. Besides, the z-score was -2.33 (inactive) in experiment [2]; 0.952 (inactive) in experiment [3]; 0.106 (inactive) in experiment [4]; 1.28 (inactive) in experiment [5]; -0.802 (inactive) in experiment [11]; 3.35 (inactive) in experiment [13]. Moreover, the z-score in [14] was 0.23 (inactive); in experiment [15] it was -0.213 (inactive); in experiment [16] it was 0.148 (inactive); in [17] it was -0.0744; in experiment [18], -1.19 (inactive); in [19], 0.903 (inactive). Also, the z-score in [20] stood at 0.839.

As for `CC(=O)C[C@H](O)[C@@H](NC(=O)OC(C)(C)C)C(C)C`, the composite z-score in experiment [1] was -0.388; in experiment [6], -0.3; in [7] it was -0.0963; with Torsin-1A (Homo sapiens) [8] it was -1.05; in the experiment with Torsin-1A (Homo sapiens) [9], -0.657; in experiment [10], 0.347. In experiment [12], this compound came in with a composite z-score of -0.196. Further, the z-score in experiment [2] was -2.64 (inactive); in [3], -1.13 (inactive); in experiment [4], 0.288 (inactive); in experiment [5], 1.01 (inactive); in [11], -0.593 (inactive); in [13], 0.427 (inactive). For the same compound, the z-score was -0.649 (inactive) in experiment [14]; 1.48 (inactive) in [15]; -1.64 (inactive) in experiment [16]; 1.63 in [17]; 0.2 (inactive) in experiment [18]; -0.658 (inactive) in experiment [19]. The z-score in experiment [20] was -1.63.

In the case of `COc1ccc(O[C@H]2C=C[C@@H](c3ccccc3)O[C@@H]2COC(=O)CCC(C)=NOC(C)CN2CCCCc3nc(C)c(C)cc32)cc1` (stereo not given in full), the composite z-score in experiment [1] is -0.133; in experiment [6], 0.095; in experiment [7], -0.0719; with Torsin-1A (Homo sapiens) [8], -0.406; in the experiment with Torsin-1A (Homo sapiens) [9], -0.489; in experiment [10], -0.0679. The same compound had a composite z-score in experiment [12] of -0.584. Besides, the z-score is -0.622 (inactive) in experiment [2]; -0.28 (inactive) in [3]; -0.817 (inactive) in [4]; 0.287 (inactive) in experiment [5]; 0.233 (inactive) in [11]; 21.7 (active) in experiment [13]. Besides, the z-score is 3.58 (inactive) in [14]; 1.68 (inactive) in experiment [15]; 1.15 (inactive) in [16]; -0.0603 in experiment [17]; -2.04 (inactive) in experiment [18]; -0.369 (inactive) in experiment [19]. Besides, the z-score in experiment [20] was -0.824.

Consider `O=C1C[C@@H](O)[C@@H](O)[C@@H]2[C@@H]3C(=O)N(Cc4ccc5c(c4)OCO5)C(=O)[C@@H]3CC[C@@H]12`, for which the composite z-score is 0.0765 in [1]; -0.282 in experiment [6]; -0.149 in [7]; 0.622 with Torsin-1A (Homo sapiens) [8]; 0.407 with Torsin-1A (Homo sapiens) [9]; 0.698 in experiment [10]. Besides, the composite z-score in [12] was -0.103. Besides, the z-score in experiment [2] is 0.136 (inactive); in experiment [3], 0.00816 (inactive); in experiment [4] it was -0.116 (inactive); in [5] it was 0.0785 (inactive); in experiment [11] it was 0.306 (inactive); in experiment [13], 4.63 (inactive). Besides, the z-score is 0.632 (inactive) in experiment [14]; 0.311 (inactive) in experiment [15]; 0.182 (inactive) in experiment [16]; -0.352 in experiment [17]; 0.323 (inactive) in [18]; -0.209 (inactive) in experiment [19]. Further, in experiment [20], the z-score is -0.246.

Regarding `CCc1cc2c(nc1CC)CCN(CCC(C)=NOC(C)CN1CCCc3nc(C)c(C)cc31)C2` (stereo not given), the composite z-score was determined as 0.56 in experiment [1]; 0.854 in experiment [6]; 0.341 in experiment [7]; 1.31 with Torsin-1A (Homo sapiens) [8]; 0.748 with Torsin-1A (Homo sapiens) [9]; 1.35 in [10]. Besides, the composite z-score in experiment [12] amounted to 0.876. For the same compound, the z-score is -0.0844 (inactive) in experiment [2]; -0.129 (inactive) in [3]; 1.14 (inactive) in experiment [4]; 0.534 (inactive) in experiment [5]; -1.97 (inactive) in [11]; 2.25 (inactive) in experiment [13]. The z-score in experiment [14] was -0.0243 (inactive); in [15], 0.0813 (inactive); in experiment [16] it was 0.146 (inactive); in experiment [17], -1.08; in [18] it was -1.41 (inactive); in experiment [19], -0.293 (inactive). In experiment [20], the z-score is -1.86.
